Screening results as filed in PubChem BioAssay.
Only some compounds are listed: those with a hit (about 6.1% of all), similar ones and a draw of the others.
D3 antag = qHTS of D3 Dopamine Receptor Antagonist: qHTS; D3R cells, DiscoveRx beta-arrestin luminescence, antagonist mode; stronger effect = lower value; 2.5% of 360,000 active; AID 652054, 2013; max response, negative = inhibition, %; in the data active = max response below about -50%; inconclusive = no clear call, values can overlap the other calls; also: % is scaled to controls: 0 for no effect and ±100 for the full control effect
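Cells plated overnight at 1500 cells/well, then exposed to library compounds with dopamine controls for 90 minutes at 37 degrees C. DiscoveRx reagent added for 30–60 minutes at room temperature; luminescence read, quantitative HTS format.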
DRD3 agonist = qHTS of D3 Dopamine Receptor Agonist: qHTS; D(3) dopamine receptor (Homo sapiens), P35462; D3R DiscoveRx beta-arrestin cells, luminescence, 90 min; max activation, %; 0.58% of 410,000 active; in the data active = max activation above about 30%; also: 0% is about no effect
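Agonist mode: compounds and dopamine controls were applied to plated cells for 90 min at 37 degrees C after an overnight attachment at 1500 cells/well. Luminescent read-out followed 30 - 60 minutes at room temperature with DiscoveRx detection reagent.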
D1 antag = Antagonist of Human D 1 Dopamine Receptor: qHTS; activity change, negative = inhibition, % at 10 µM; D(1A) dopamine receptor (Homo sapiens), P21728; HEK293 TREx D1 cells, calcium flux, dopamine EC80; stronger effect = lower value; 3.2% of 360,000 active; in the data active = activity change below about -30%; also: % is scaled to controls: 0 for no effect and ±100 for the full control effect
Target sequence (P21728 whole entry, looked up): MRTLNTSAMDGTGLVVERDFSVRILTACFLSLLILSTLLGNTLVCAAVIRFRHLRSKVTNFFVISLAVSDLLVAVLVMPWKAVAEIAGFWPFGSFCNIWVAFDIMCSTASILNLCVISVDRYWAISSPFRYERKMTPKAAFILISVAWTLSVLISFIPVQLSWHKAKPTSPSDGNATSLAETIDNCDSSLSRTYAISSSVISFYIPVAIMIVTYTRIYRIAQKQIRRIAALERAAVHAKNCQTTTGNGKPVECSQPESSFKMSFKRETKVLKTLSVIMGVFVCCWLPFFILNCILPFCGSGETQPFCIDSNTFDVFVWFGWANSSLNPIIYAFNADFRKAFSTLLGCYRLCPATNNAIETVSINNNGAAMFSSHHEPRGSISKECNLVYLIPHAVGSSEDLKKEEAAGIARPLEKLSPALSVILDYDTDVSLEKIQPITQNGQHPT
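Compound effects on dopamine-evoked calcium signalling were measured in tetracycline-induced HEK293 Trex D1 cells. Dopamine at EC80 followed a 180 s compound pre-read, and fluorescence was tracked kinetically for 180 s more.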
D1 potentiator = Potentiators of Human D1 Dopamine Receptor: qHTS; HEK293 TREx D1 cells, calcium flux, dopamine EC20 potentiation; potentiation, % at 10 µM; 0.036% of 360,000 active; AID 504651, 2011; in the data active = potentiation above about 30%; also: 0% is about no effect
D1 agonist = Allosteric Agonists of the Human D1 Dopamine Receptor: qHTS; D(1A) dopamine receptor (Homo sapiens), P21728; HEK293 T-REx D1 cells, calcium flux, agonist mode; activation, % at 2 µM; 1% of 360,000 active; in the data active = activation above about 30%; also: 0% is about no effect
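Tetracycline-induced HEK293 TREx D1 cells, force-coupled to calcium signalling, were dye-loaded with a no-wash calcium kit. Compound was pin-added after a 10 s baseline. Fluorescence was read kinetically at 1 cycle/s for 180 s, with calcium rises flagged as agonism.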
* = called active by the depositor; ? = inconclusive; nt = no result shown.

SMILES | D3 antag | DRD3 agonist | D1 antag | D1 potentiator | D1 agonist
C=CCN=c1scc(C)n1/N=C/c1ccc(O)c(O)c1 | 12.6 | 31.4* | -50.4* | -4.3 | 1.8
C[C@@H](NC(=O)Cn1ccc(NC(=O)OCc2ccccc2)nc1=O)c1cccc2ccccc12 | 0.0 | -12.2 | -33.1* | -5.0 | 2.9
COc1ccc(F)cc1C(=O)C1CCCN(C(=O)CSc2ccccn2)C1 (stereo not given) | 10.9 | 1.3 | 2.9 | 8.5 | 0.0
COc1cccc(C(C(=O)NC2CCCC2)N(Cc2ccco2)C(=O)c2ccco2)c1OC (stereo not given) | -65.1* | 0.3 | -37.3* | -5.3 | -0.3
CCOC(=O)c1sc(=S)[nH]c1C | -52.3* | 2.1 | nt | nt | nt
O=C(NC(=S)Nc1cccc(O)c1)C12CC3CC(CC(C3)C1)C2 | -24.3 | -3.3 | nt | nt | nt
CC(C)(C)OC(=O)NCc1nnc(-c2cc3ccccc3[nH]2)o1 | nt | nt | -29.7 | -3.1 | 5.4
Cc1cc(C)n(-c2nc(NCCN(C)C)c3c4c(sc3n2)CCCC4)n1 | -7.4 | -4.8 | 6.8 | -3.6 | 32.8*
Cc1ccc(/C=C2/NC(=O)N(c3ccccc3)C2=O)o1 | -21.8 | -2.2 | -4.9 | 0.9 | 4.3
Cc1cc(C)c(C)c(S(=O)(=O)NCC(=O)NCC2CCCCC2)c1C | -7.5 | -11.6 | -1.6 | -3.7 | 15.3
CCOC(=O)c1sc2ncn(CC(=O)Nc3cc(C)cc(C)c3)c(=O)c2c1C | nt | 8.5 | 3.2 | 1.9 | 2.0
COc1ccccc1NC(=O)CSc1nc2c(oc3ccccc32)c(=O)n1-c1ccc(C)cc1 | nt | 13.2 | -39.2* | -3.5 | 6.1
Cc1cc(C)c(C)c(S(=O)(=O)NCc2ccc(C(=O)N3CCN(C)CC3)cc2)c1C | -4.9 | -5.6 | -0.8 | -1.7 | 16.2
Cc1ccc(NC(=O)CN2CCC(NC(=O)Cc3ccccc3)CC2)cc1C | 19.8 | 9.4 | nt | nt | nt
CC(C)(C)c1ccc(/C=N/N2CCN(c3ccccn3)CC2)cc1 | -5.7 | 30.3* | 21.2 | -1.2 | 1.5
CCCn1c(N)c(N(CCOC)C(=O)c2ccccc2)c(=O)[nH]c1=O | 13.6 | 22.7 | -35.8* | 0.5 | 4.5
O=C(Nc1cccc(Br)c1)c1ccc(OC2CSC2)cc1 | nt | nt | -35.9* | -4.5 | 3.0
CCS(=O)(=O)c1ccc2oc(SCC(=O)NCCc3ccc(F)cc3)nc2c1 | 1.9 | -2.1 | nt | -5.7 | 2.3
Cc1ccc(Nc2cc(C)nc(-c3ccccc3)n2)cc1 | -19.6 | -3.0 | 0.7 | -2.5 | 1.6
COc1ccc(-c2cc(C(F)F)nc(-n3nc(C)cc3C)n2)cc1 | 10.7 | 0.3 | -59.6* | -14.4 | 6.2
CC(C)CCNC(=O)C1CC(c2ccc(C(F)(F)F)cc2)=NO1 (stereo not given) | 0.0 | 6.4 | -42.0* | -4.3 | 31.7*
CCOC1=C2CN(S(=O)(=O)c3ccc(C)cc3)C(c3ccc(C)cc3)CC2N(S(=O)(=O)c2ccc(C)cc2)C(c2ccccc2)C1 (stereo not given) | -21.6 | -0.4 | nt | nt | nt
O=C(O)c1nn(CC(=O)N2CCN(c3ncc(C(F)(F)F)cc3Cl)CC2)c(=O)c2ccccc12 | 21.7 | 21.3 | -15.9 | 4.0 | 6.1
Cc1ccc(C)c(S(=O)(=O)NC(C)C(=O)Nc2ccc(-c3nc4ccccc4s3)cc2)c1 (stereo not given) | 43.9 | 51.2* | -0.4 | -1.1 | 5.5
O=C(O/N=C(\c1ccccc1)c1ccncc1)c1ccccc1F | -9.1 | 9.8 | -14.0 | 0.1 | 2.0
SMILES | D3 antag | DRD3 agonist | D1 antag | D1 potentiator | D1 agonist
COc1ccc(NC2=NC3(CCCCC3)N=C(N)N2)cc1 | -13.0 | -0.3 | -87.3* | -9.6 | 3.5
COc1ccc(Cn2cc(S(=O)(=O)c3ccc(Cl)cc3)c(=O)c3cc4c(cc32)OCO4)cc1 | nt | 4.9 | -41.8* | -0.1 | 0.4
COc1cc(CNCc2ccc(OC)cc2OC)cc(OC)c1 | -7.4 | -1.7 | -12.2 | 6.5 | 15.9
COc1cc(C2C=C(C34CC5CC(CC(C5)C3)C4)NC(=S)N2)cc(OC)c1OC (stereo not given) | -81.7* | -17.4 | 0.1 | -0.4 | 5.8
CC1(C)CCC(NC(=O)[C@@H](N)CCC(=O)O)CC1 | nt | -10.0 | nt | nt | nt
Cc1nn(CC(=O)NCCc2ccccc2)c(=O)c2nn(-c3ccccc3)c(C)c12 | nt | -22.2 | -4.7 | -4.7 | 1.6
Cc1cccc(N2C(=O)N(Cc3ccc(C(C)(C)C)cc3)c3ccccc3S2(=O)=O)c1 | nt | 1.9 | -47.6* | 1.3 | 1.4
CSc1cnn(CCC#N)c(=O)n1 | 6.0 | -0.1 | nt | nt | nt
O=C(Nc1ccc(F)cc1)C1CCN(S(=O)(=O)c2cccs2)CC1 | -5.2 | 1.5 | -39.5* | -0.6 | 12.9
CCCCCC(=O)N/N=C/c1cccs1 | 15.7 | -2.0 | -47.4* | 0.7 | -1.2
COCCCn1c(=O)c2sccc2n2c(CCCC(=O)NC3CCC(C)CC3)nnc12 (stereo not given) | nt | 8.0 | -21.2 | -3.8 | 1.3
CCc1ccc2nc(N3CCN(C)CC3)c(C#N)cc2c1 | -67.9* | 0.8 | -22.5 | -9.0 | 0.9
COc1ccc(NC(=O)CN2C(=O)CC(c3ccco3)Sc3ccccc32)cc1OC (stereo not given) | nt | -3.1 | -18.3 | -6.1 | 3.7
C=C1C(=O)[C@@]23[C@H](O)C[C@@H]4C(C)(C)CC[C@H](O)[C@@]4(C)[C@@H]2CC[C@@H]1[C@H]3O | -56.5* | -14.5 | 28.2 | 0.6 | 0.2
O=C(O/N=C(/c1ccccc1)c1ccncc1)c1cccc(F)c1 | 4.8 | 0.7 | -59.4* | -14.5 | 2.0
Cc1ccc(C)c(S(=O)(=O)N2CCN(C(=O)C3CC3C)CC2)c1 (stereo not given) | 2.2 | 2.3 | 3.6 | -0.2 | 2.9
Cc1ccccc1OC(C)C(=O)N1CCC(Cc2ccccc2)CC1 (stereo not given) | -12.1 | -2.2 | -46.8* | -1.9 | 13.1
O=C(CN1CCc2ccccc2C1)NCC(=O)Nc1ccc(F)cc1 | 2.4 | -6.4 | 23.5 | -6.3 | 1.6
Cc1[nH]nc(Nc2ccc(Br)cc2)c1[N+](=O)[O-] | -16.8 | -2.2 | -35.8* | -9.8 | 10.3
O=C1c2ccc([N+](=O)[O-])cc2C(=O)N1c1ccc(Cl)cn1 | -0.2 | 3.2 | 1.1 | 1.8 | 0.0
O=C(COc1ccc(Cl)cc1)NCCc1csc(-c2cccc(F)c2)n1 | nt | -8.4 | 10.4 | -4.0 | 3.5
COCCN(C(=O)COC(=O)C(C)(C)Oc1ccc(Cl)cc1)c1c(N)n(Cc2ccccc2)c(=O)[nH]c1=O | 6.8 | -2.6 | nt | nt | nt
O=C(NCc1cccs1)c1cccc(N2CCCC2=O)c1 | 0.4 | -4.7 | 13.7 | 4.8 | 2.5
CCOC(=O)c1ccc(NC2SC(=O)N(Cc3cccc(C(=O)O)c3)C2=O)cc1 (stereo not given) | nt | 10.8 | 3.1 | -1.5 | 0.1
CCOc1ccc(NC(=O)NCc2cccn2C)cc1 | -16.0 | 6.3 | -42.4* | -6.3 | -0.2
C=CCn1c(SCc2ccc(F)cc2)nnc1-c1sc2nc(C)cc(C)c2c1N | 0.0 | -3.4 | -38.1* | -1.6 | -0.3
